Some test systems named below: RPMI-8226 leukemia; OVCAR-8 ovarian; OVCAR-5 ovarian; OVCAR-4 ovarian; SK-OV-3 ovarian; IGROV1 ovarian; HS 578T breast; NCI/ADR-RES ovarian; T-47D breast; MDA-MB-435 melanoma; SW-620 colon; MCF7 breast; HCT-116 colon; HCC-2998 colon; KM12 colon; SR leukemia; OVCAR-3 ovarian; BT-549 breast.
Common to all, as to assay: NCI-60 one-dose screen, 48 h (100 = growth as untreated, 0 = no growth, -100 = all killed)
Details in all cases: 10 µM unless noted

Our source for the growth values is PubChem BioAssay (NCI).

About 83,000 compounds went through this panel and 20% of them were active in at least one assay; those are over-represented in the sample as a whole.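 48-hour exposure, single concentration, 96-well plates; percent growth endpoint where 0 means no net growth. Active: below 10.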 Values without a mark were called inactive. The source made the active and inactive calls.

For `Cc1ccc2sc3c(c2c1)OC(N)=C(C#N)C3c1ccc(Cl)cc1` (stereo not given), the growth was 93.2% with RPMI-8226 leukemia; 96.7% with OVCAR-8 ovarian; 93.4% with OVCAR-5 ovarian; 91.1% in the test on OVCAR-4 ovarian; 85.7% with SK-OV-3 ovarian; 65.2% in the test on IGROV1 ovarian. For the same compound, the growth is 78.3% in the test with HS 578T breast; 76.2% with NCI/ADR-RES ovarian; 56.6% in the test with T-47D breast; -10.7% (active) in the test on MDA-MB-435 melanoma; 63.4% in the test on SW-620 colon; 13.8% with MCF7 breast. Moreover, the growth was 88% in the test with HCT-116 colon, 84.8% with HCC-2998 colon and 45.5% in the test on KM12 colon.

Regarding `CC1(C)[C@@H](O)CC[C@]2(C)[C@H]3CC[C@@H]4[C@H]5[C@H](C(=O)/C=C\c6ccc([N+](=O)[O-])cc6)CC[C@]5(O)CC[C@@]4(C)[C@]3(C)CC[C@@H]12`, the growth was 1.04% (active) in the test on SR leukemia; 76.8% in the test on OVCAR-8 ovarian; 92% in the test with OVCAR-5 ovarian; 41.1% with OVCAR-4 ovarian; 107% in the test on SK-OV-3 ovarian; 56.6% in the test with IGROV1 ovarian. The growth in the test with OVCAR-3 ovarian is 43.2%; in the test with HS 578T breast it was 59.9%; in the test on NCI/ADR-RES ovarian, 64%; with T-47D breast it was 57.7%; with MDA-MB-435 melanoma, 36.1%; in the test with SW-620 colon, 30.2%. Further, the growth in the test on MCF7 breast was 38.7%; with HCT-116 colon, 4.14% (active); with HCC-2998 colon, 77.2%; in the test with KM12 colon, 53.3%.

Consider `Nc1nc(Nc2ccccc2SSc2ccccc2Nc2nc(N)nc(-c3ccc4ccccc4c3)n2)nc(-c2ccc3ccccc3c2)n1`, for which the growth was -25.5% (active) with SR leukemia; 84.4% with OVCAR-8 ovarian; 99.3% in the test with OVCAR-5 ovarian; 83.9% in the test on OVCAR-4 ovarian; 112% with SK-OV-3 ovarian; 106% with OVCAR-3 ovarian. Besides, the growth with HS 578T breast was 86.2%; in the test on NCI/ADR-RES ovarian it was 19.5%; in the test with T-47D breast it was 74.9%; in the test on MDA-MB-435 melanoma it was 85.2%; with SW-620 colon, 104%; with MCF7 breast it was 76%. Besides, the growth in the test on HCT-116 colon is 57.9%; with HCC-2998 colon it was 120%; with KM12 colon, 51.5%.

Turning to `COc1ccc([C@H]2[C@H](O)C(=O)N2c2cc(OC)c(OC)c(OC)c2)cc1F`, the growth in the test on SR leukemia was 9.35% (active); in the test with OVCAR-8 ovarian, -15% (active); in the test on OVCAR-5 ovarian, 27.7%; with OVCAR-4 ovarian it was 67.7%; in the test with SK-OV-3 ovarian it was 30.1%; in the test on IGROV1 ovarian, 19.2%. Also, the growth in the test on HS 578T breast was 3.89% (active); in the test with NCI/ADR-RES ovarian it was 8.51% (active); in the test with T-47D breast, 68.7%; in the test with BT-549 breast, -21.1% (active); in the test on MDA-MB-435 melanoma, -10.4% (active); in the test with SW-620 colon, 22.2%. Also, the growth with MCF7 breast was 11%; with HCT-116 colon, 0.995% (active); with HCC-2998 colon, 10.9%; in the test on KM12 colon, 9.99% (active).

Take `C=C(C=O)[C@@H]1CC[C@]2(CO)CC[C@]3(C)[C@H](CC[C@@H]4[C@@]5(C)CCCNC(C)(C)[C@@H]5CC[C@]43C)[C@@H]12`: the growth with SR leukemia was 3.73% (active); with OVCAR-8 ovarian, 50.8%; in the test on OVCAR-5 ovarian it was 88.7%; in the test on SK-OV-3 ovarian it was 104%; with IGROV1 ovarian, 52.8%; in the test on OVCAR-3 ovarian, 3.49% (active). For the same compound, the growth in the test with HS 578T breast is 71.8%; with NCI/ADR-RES ovarian, 65.3%; in the test on T-47D breast it was 13.3%; in the test on BT-549 breast it was 74.3%; in the test with MDA-MB-435 melanoma it was 76.3%; in the test with SW-620 colon, 1.41% (active). Further, the growth was 12.7% in the test on MCF7 breast, -63.8% (active) in the test with HCT-116 colon and 1.61% (active) in the test with KM12 colon.

In the case of `CCNC(=O)N1CCc2cc(OC)c(OCCc3ccc(OC)nc3)cc2C1c1ccc(OC)cc1C` (stereo not given), the growth in the test with SR leukemia is 10.9%; in the test on OVCAR-8 ovarian it was 42.4%; in the test with OVCAR-5 ovarian, 51%; in the test with SK-OV-3 ovarian it was 54.6%; in the test with HS 578T breast it was 29.8%; with NCI/ADR-RES ovarian it was 23.5%. The growth is 49% with T-47D breast; 29.2% in the test on BT-549 breast; 15% in the test on MDA-MB-435 melanoma; 16% in the test on SW-620 colon; 22.2% with MCF7 breast; 14.4% in the test with HCT-116 colon. Further, the growth was 42.8% in the test on HCC-2998 colon and 21.2% in the test on KM12 colon.

With `O=C(Nc1ccc2c(ccn2Cc2ccccn2)c1)c1ccnnc1`, the growth is 101% in the test on SR leukemia; 104% in the test with OVCAR-8 ovarian; 95% in the test on OVCAR-5 ovarian; 68.3% in the test on OVCAR-4 ovarian; 105% with SK-OV-3 ovarian; 80.3% in the test on IGROV1 ovarian. The growth in the test with HS 578T breast is 102%; in the test on NCI/ADR-RES ovarian it was 114%; with T-47D breast, 97.9%; in the test with MDA-MB-435 melanoma, 98.3%; with SW-620 colon, 101%; in the test with MCF7 breast, 102%. Further, the results for the growth in the test with HCT-116 colon, in the test on HCC-2998 colon and in the test with KM12 colon were 93.2%, 120% and 99.4%, respectively.

Consider `O=C(Cn1c(-c2ccccc2)nc2cc(Cl)c(Cl)cc21)N=Nc1c(O)[nH]c2ccc(Cl)cc12`, for which the growth in the test with SR leukemia is 67.9%; in the test with OVCAR-8 ovarian, 83.5%; in the test with OVCAR-5 ovarian it was 80.5%; in the test on OVCAR-4 ovarian, 77.9%; in the test with SK-OV-3 ovarian, 85.6%; with IGROV1 ovarian it was 87.9%. Besides, the growth in the test on HS 578T breast is 81.3%; with NCI/ADR-RES ovarian, 72.3%; in the test on T-47D breast, 61.5%; in the test with BT-549 breast, 56.2%; in the test with MDA-MB-435 melanoma, 83.2%; with SW-620 colon it was 81.9%. For the same compound, the growth in the test on MCF7 breast was 71.8%; in the test with HCT-116 colon, 53.4%; in the test on HCC-2998 colon, 86%; in the test on KM12 colon it was 73.8%.

Take `CCO/C=N/C1=C(C#N)C(c2ccc(Cl)cc2)c2sc3c(CC)cccc3c2O1` (stereo not given): the growth with SR leukemia is 18%; in the test with OVCAR-8 ovarian it was 28.5%; in the test with OVCAR-5 ovarian it was 36.9%; in the test on OVCAR-4 ovarian, 76.5%; in the test with SK-OV-3 ovarian it was 58.2%; in the test with OVCAR-3 ovarian it was -20.5% (active). Also, the growth with HS 578T breast is 18.4%; in the test on NCI/ADR-RES ovarian, 14.9%; with BT-549 breast, 59.6%; in the test on MDA-MB-435 melanoma, -43.2% (active); in the test on SW-620 colon, 32.3%; in the test on MCF7 breast, 16.2%. Moreover, the growth with HCT-116 colon is 23.1%; in the test with HCC-2998 colon, 23.6%; in the test with KM12 colon, 15.3%.

Turning to `COc1cc2nc(Cl)nc(Nc3cccc(C4=Nc5c(N)nc(N)nc5NC(c5ccc(Br)cc5)C4)c3)c2cc1OC` (stereo not given), the growth in the test with RPMI-8226 leukemia was -2.07% (active); with OVCAR-8 ovarian, 54.6%; with OVCAR-5 ovarian it was 113%; with OVCAR-4 ovarian, 103%; in the test on SK-OV-3 ovarian, 125%; with IGROV1 ovarian, 94.1%. In addition, the growth was 72.6% with OVCAR-3 ovarian; 79.8% in the test on HS 578T breast; 86.6% in the test with NCI/ADR-RES ovarian; 85.1% in the test with T-47D breast; 87.8% with BT-549 breast; 47.4% in the test with MDA-MB-435 melanoma. Besides, the growth in the test on SW-620 colon is 46.5%; in the test on MCF7 breast, 39.3%; with HCT-116 colon it was -10.5% (active); with HCC-2998 colon it was 41.5%; in the test with KM12 colon, 24.3%.

Turning to `O=C(Nc1nc2ccc([N+](=O)[O-])cc2s1)Nc1ccccc1Cl`, the growth with SR leukemia was 18.1%; in the test on OVCAR-8 ovarian, 12.8%; in the test with OVCAR-5 ovarian it was 81.8%; in the test on OVCAR-4 ovarian, 14%; in the test on SK-OV-3 ovarian, 22.8%; in the test on OVCAR-3 ovarian it was 16.8%. For the same compound, the growth in the test with HS 578T breast is 46.9%; with NCI/ADR-RES ovarian, 47.1%; in the test on T-47D breast, -0.208% (active); in the test on BT-549 breast, 36.9%; with MDA-MB-435 melanoma it was 19.6%; in the test on SW-620 colon it was 46.1%. In addition, the growth in the test with MCF7 breast was 55.8%; with HCT-116 colon it was 21.4%; with HCC-2998 colon, 47.6%; in the test on KM12 colon, 26.4%.
